The text below walks through data of ChEMBL document CHEMBL4513216, “Probing the Open Global Health Chemical Diversity Library for Multistage-Active Starting Points for Next-Generation Antimalarials” (ACS Infect Dis, 2020).

Among all 68,000 compounds or so, about 2,700 (4%) showed an effect of 50% or more. The sample holds strong results, similar compounds and a random draw of the others, so the mix is not that of the screen.

The assay deals with Plasmodium berghei. In words: Screen against P. berghei liver stage (PbLuc), transformed with Luciferase, at 2uM. It is filed as functional, HepG2. Particulars: tested at 2 uM.
As to `O=C(c1ccc(F)cc1)N1C[C@@H]2COC[C@]2(COc2cccnc2)C1`, the INHIBITION is recorded as -55.8%.
In the case of `CC(CO)NC(=O)Nc1ccc(CC#N)cc1` (centres undefined) it was 20.32%; in that of `CCc1nc2n(n1)CC(Nc1ccnc(-c3ccccc3)n1)CC2` (centres undefined), -1.33%; in that of `CC(C)C(=O)N1CCCC12CCCN(C(=O)c1ccno1)C2` (centres undefined), 8.34%.
In the case of `CN1CCN(C2COC3(CCN(c4ccc(C#N)cc4)CC3)C2)CC1` (centres undefined) it was 54.5%; in that of `COC1COC2(CCN(c3ccc(C#N)cc3)CC2)C1` (centres undefined), -13.61%.
As to `N#Cc1ccc(N2CCC3(CC2)CC(N2CCOCC2)CO3)cc1` (centres undefined), the INHIBITION is -0.69%.
In the case of `Cc1nn(C)c(N(C)C)c1CNC(C)COc1ccc(F)cc1F` (centres undefined) it was 25.03%.
In the case of `Cn1cc(C(=O)N2C[C@H]3CC(Oc4ccccc4)C[C@H]3C2)cn1` (some centres undefined) it was -36.58%; in that of `O=C(COc1ccc(Cl)cc1)NCc1nncn1C1CC1`, 24.36%.
In the case of `O=C(COc1cc(Cl)cc(Cl)c1)NCc1nncn1C1CC1` it was -13.8%; in that of `O=C(COc1cccnc1)NCc1nncn1C1CCCCC1`, 57.75%; in that of `Cc1nc(CN2C(=O)CC[C@@H]3[C@H]2CCN3C2CCOCC2)cs1`, -6.68%.
With `Cc1cc(C(=O)N2CCc3ncnc(N4CCSCC4)c3CC2)[nH]n1`, the INHIBITION is given as 64.2%.
In the case of `Cc1cc(C(=O)N2CCc3c(ncnc3N3CCOCC3)C2)[nH]n1`, the INHIBITION is recorded as -0.79%.
In the case of `O=C(c1cc[nH]n1)N1CCc2ncnc(N3CCSCC3)c2CC1` it was 24.55%.
In the case of `CCOc1cccc(NS(=O)(=O)c2cc(C)c(C(=O)O)s2)c1` it was 40.85%.
In the case of `CC(C)(C)CC(=O)NCC(=O)NCC(O)c1ccc2ccccc2c1` (centres undefined) it was -29.53%.
Regarding `CNC(=O)CC1CCN(C(=O)NCC2(c3ccccc3F)CC2)CC1`, the INHIBITION came to -23.23%.
In the case of `NC(=O)C1CN(C(=O)Nc2ccccc2SC(F)(F)F)CCO1` (centres undefined) it was -20.93%.
Turning to `c1ccc(CO[C@@H]2CO[C@@]3(CCN(Cc4ccccn4)C3)C2)nc1`, the INHIBITION worked out at 40.25%.
For the compound `O=C(NCC1CC1)C1CN(Cc2ccncc2)Cc2ccnn2C1` (centres undefined), the INHIBITION is listed as 7.55%.
In the case of `Cc1cccc(CN2CCc3onc(CN(C)C)c3C2)n1` it was 26.77%; in that of `Cc1cc(-c2ccc(=O)n(C3CCN(S(=O)(=O)N(C)C)CC3)n2)c(C)o1`, -34.37%; in that of `COCCC(=O)N1CCCC1c1nccc(C)n1` (centres undefined), -17.21%.
In the case of `O=C(NCCc1ccncc1)[C@H]1C[C@@H]2CCN(c3nncs3)C[C@H]2O1` it was 62.15%.
In the case of `CC(C)OCCC(=O)NCCC(=O)N1CCN(c2ccccn2)CC1` it was -8.63%; in that of `Cc1nccn1CCC1CCN(C(C)C)CC1`, 4.53%.
For the compound `O=C1CCC2(CCCN(C(=O)Cc3ccccc3)C2)N1` (centres undefined), the INHIBITION came out at 60.05%.
Regarding `COCCN(Cc1cccc(OCCO)c1)Cc1ccccc1F`, the INHIBITION worked out at 58.42%.
In the case of `CN(C)S(=O)(=O)N1C[C@@H]2C[C@H](C(=O)NCc3ccccc3)[C@H](C1)O2` it was -32.96%.
In the case of `COc1ncc(C(=O)NCc2ccccc2)cn1` it was 60.36%.
In the case of `CCc1ccc(CN(C)c2ccc(-c3nc(COC)no3)cn2)nc1` it was 10.65%; in that of `Cc1cc(N2CCC3(CCC(=O)N(CCCO)C3)CC2)nc(N(C)C)n1`, 57.75%.
On to `CCC(C)N(Cc1ccsc1)C(=O)c1ccc(CO)cc1` (centres undefined), for which the INHIBITION is on record as 52.98%.
In the case of `Cc1cnn(CC2CN(Cc3cccc(C(=O)N(C)C)c3)CCO2)c1` (centres undefined) it was 18.46%; in that of `Cc1nn(C)c2cnn(CCCNS(=O)(=O)Cc3ccccc3)c12`, -12.73%; in that of `Cc1cc(C)n(-c2nc(C(=O)NCCN3CCC(C)CC3)cs2)n1`, -39.93%.
In the case of `Cc1ccc(C(=O)N(C)CCOc2ccccc2F)c(=O)[nH]1` it was 54.62%; in that of `COCCOCC(=O)Nc1cc(C)ccc1F`, 12.56%; in that of `CCCn1nccc1NC(=O)CN1CCn2c(nnc2C2CC2)C1`, 9.36%.
In the case of `CC(C)c1cnc(CN2C(=O)CC3(CCSC3)C2=O)o1` (centres undefined) it was -21.1%; in that of `O=C(c1ccco1)N1Cc2cnn(CC3CC3)c2C(COCC2CC2)C1` (centres undefined), 14.09%; in that of `CCOc1ccc(C(=O)N(CCOC)Cc2c(C)nn(CC)c2C)o1`, 65.1%.
With `Cc1nn(-c2ccccc2)c2c1c(C(F)F)cc(=O)n2CC(=O)O`, the INHIBITION is listed as 13.39%.
In the case of `COc1cc(N2C[C@H]3CC[C@@H](C2)N(CC2CCC2)C3=O)ncn1` it was 8.26%; in that of `O=C(N1CCCC1)N1CCc2onc(COc3cccnc3)c2C1`, 11.79%.
In the case of `Cc1ccc(CN2CCN(c3ncccc3Cl)CC2CCO)cc1` (centres undefined) it was -87.47%; in that of `COc1ccc(CN2C[C@@H]3OCCN(CCN4CCCC4)[C@@H]3C2)cc1`, 28.85%; in that of `Cc1nsc(N2CCN(C(=O)Nc3ccc4[nH]ccc4c3)CC2)n1`, 57.75%.
Take `CCOC(=O)CCCNC(=O)CN1CCN(c2ncccn2)CC1`: the INHIBITION stood at 6.56%.
On to `CCn1nc(C)c2c1cnn2CCNS(=O)(=O)c1ccccc1`, for which the INHIBITION is on record as 0.36%.
On to `Cc1ccc(NC(=O)NCCCc2n[nH]c(N)c2C#N)cc1`, for which the INHIBITION is 33.01%.
Turning to `Cc1cc(C)c2c(N3CCC(C(=O)N4CCCC4)CC3)ncnc2n1`, the INHIBITION is reported as 36.74%.
In the case of `COCCCNC(=O)CN(C)C(C)c1nc(C(C)C)no1` (centres undefined) it was 60.79%; in that of `Cn1cc(Cl)c(C(=O)N2CCCN(C3Cc4ccccc4C3)CC2)n1`, -18.65%; in that of `CN1CC(=O)N(c2cnn(C)c2)CC12CCN(C(=O)c1ccsc1)C2` (centres undefined), -6.94%.
In the case of `COc1ncccc1CN1CCn2c(Cn3cncn3)cnc2C1` it was -47.72%; in that of `CN1CCN(C(=O)C2CCN(c3cccnn3)C2)CC1` (centres undefined), 33.64%; in that of `c1ccc(-c2ccc(C3CNCCO3)nc2)cc1` (centres undefined), 36.92%.
In the case of `CCCc1cc(CNc2cc(CCC)nc3ccnn23)on1` it was -15.75%; in that of `CCc1cccc(OCC(=O)NC(C)c2nnc3n2CCC3)c1` (centres undefined), 0.31%.
Turning to `Cc1nc(CN2CCCC(NCCc3ccccc3Cl)C2)no1` (centres undefined), the INHIBITION worked out at 56.67%.
In the case of `COc1ccc(CN2CCC[C@@H]3CN(C(=O)c4ccco4)C[C@@H]32)cc1` it was -24.31%; in that of `CO[C@H]1COCCN(C(=O)c2cc(C)oc2C(F)(F)F)C1`, 35.89%; in that of `CC(O)CN(C)S(=O)(=O)c1ccc(C#N)cc1F` (centres undefined), 34.18%.
In the case of `COc1ncc(CN2CCC3(CCNC(=O)CC3)CC2)cn1` it was 0.85%; in that of `O=c1[nH]c2nc(NCC3CCCO3)ncc2c(=O)n1-c1ccc(F)cc1` (centres undefined), 24.34%; in that of `Cc1ccc2c(c1)C(NCc1ncnn1C)CC2` (centres undefined), 38.67%.
In the case of `O=C(c1ccoc1)N1CCOCC2(CCN(Cc3cccs3)C2)C1` (centres undefined) it was 3.11%.
`CS(=O)(=O)CCCN1CCSCC1c1ccc(Cl)cc1` (centres undefined): the INHIBITION stood at 62.51%.
In the case of `COc1ccc(C2CCCN2C(=O)NCCn2ccnc2)cc1` (centres undefined) it was 26.61%.
In the case of `O=C(Nc1cccc2c1CCCC2)c1cccnc1N1CCCNCC1` it was 65.7%.
In the case of `Cc1ccccc1C(=O)Nc1ccc(OC2CCN(C)CC2)cc1` it was 37.87%; in that of `NCC1CCC2(CCN(C(=O)c3ccccn3)CC2)CO1` (centres undefined), -5.44%.
With `O=C([C@H]1C[C@H]2OCC[C@H]2N(C(=O)c2ccccn2)C1)N1CCCCO1`, the INHIBITION was found to be 62.1%.
Consider `Cc1ccc(C(=O)N2CC[C@H]3[C@H]2CCN3CC2CCOCC2)cc1F`, for which the INHIBITION is recorded as -4.54%.
In the case of `CC(C)Oc1ncc(C(=O)N2CCC(N(C)C)CC2)cc1Cl` it was 55.36%; in that of `NC1CCc2c(ccc(=O)n2CC2CC2)C1` (centres undefined), 24.86%; in that of `CN(C)CCCN(CCC#N)C(=O)Nc1ccc2[nH]ccc2c1`, -28.09%.
In the case of `O=C(NCC1CCCCC1)N1C[C@@H]2C[C@@H]1CN2` it was -3.1%; in that of `Cc1cc(CCC2CN(Cc3ccccc3C(=O)O)CCO2)ncn1` (centres undefined), 0.3%; in that of `Cc1noc(C)c1CN1CCC2(CC1)NC(=O)CC2c1ccncc1` (centres undefined), -12.36%.
Turning to `O=C1CCN(C(=O)C2(c3ccc(F)cc3)CCCC2)CCN1`, the INHIBITION is reported as 37.18%.
In the case of `COCCCNC(=O)c1cc(-c2cnc(N(C)C)nc2)cn1CC1CC1` it was 58.6%.
In the case of `N#Cc1csc(CNCCOc2ccc(Cl)cn2)c1` it was 10.91%; in that of `Cc1cccc(COC[C@@]23CCC[C@@H]2CN(S(=O)(=O)N(C)C)C3)n1`, 31.96%; in that of `COC(=O)c1ccc(C(=O)NCc2ccco2)nc1`, -44.93%.
In the case of `Cc1cnn(CCC(=O)N2CCN(C(=O)C(C)C)[C@@H]3CS(=O)(=O)C[C@@H]32)c1` it was 34.52%.
For the compound `CC1=NOC(C(=O)N2CCC(O)(c3ccc4nc(C)ccc4c3)CC2)C1` (centres undefined), the INHIBITION is listed as -70.57%.
In the case of `Cc1n[nH]cc1CNC1CCN(c2ccccc2)CC1` it was 7.83%; in that of `COCCOc1ccccc1C(=O)NCCN(C)C(C)C`, 27.5%.
For `CC(C)n1c(=O)c2sccc2n(CC(=O)Nc2ccccc2)c1=O`, the INHIBITION was 10.62%.
In the case of `O=S(=O)(c1ccc(F)cc1)N1CC[C@H]2[C@H]1CCN2c1ncccn1` it was 31.96%; in that of `Clc1cccc(C2CCN(c3ncnc4c3CCNC4)C2)c1` (centres undefined), 36.79%; in that of `COCC(=O)N1CCN(S(=O)(=O)c2ccccc2)[C@H]2CS(=O)(=O)C[C@H]21`, 15.75%.
In the case of `CN(C)C[C@@H]1CN(C2CCN(c3ccccc3Cl)CC2)C[C@@H]1CO` it was 32.26%; in that of `CC(Cc1ccc2c(c1)OCO2)c1cn(CCc2c[nH]cn2)nn1` (centres undefined), 46.58%; in that of `COc1ccccc1CNC(Cc1cccs1)c1nc(C)c(C)s1` (centres undefined), 46.15%.
For `CC(C)N(CC(N)=O)CC(=O)NCCc1c(F)cccc1F`, the INHIBITION is 37.18%.
Turning to `Cc1nnc(CN2CCC(Oc3ccc(F)cc3)CC2)o1`, the INHIBITION is recorded as -4.89%.
In the case of `Cc1ccccc1C(CC(=O)NCc1n[nH]c(N)n1)c1ccccc1` (centres undefined), the INHIBITION is given as 28.1%.
Regarding `OC1(CN(Cc2cccnc2)C2CCCCC2)CNCCOC1` (centres undefined), the INHIBITION is given as 74.3%.
In the case of `C1CCC(CO[C@@H]2CC[C@H]3[C@H]2OCCN3CC2CCOCC2)C1` it was 42.01%.
